Source: PubChem BioAssay AID588475 (Sanford-Burnham Center for Chemical Genomics, 2011)
Hit rate of the full screen: of about 350,000 compounds, about 2,100 (0.6%) were called active.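 Rule for the calls: active = inhibition of the ligand-induced calcium signal above about 50% at the single tested concentration (limit read from the data); inactive = the rest.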 The list comes from a sample in which actives are over-represented; it also holds similar structures and randomly drawn compounds.

Test: antagonists of CRF-BP/CRF-R2 complex, primary screen, cell-based, HEK293, calcium dye fluorescence, uHTS (AID 588475)
Settings: CRF-induced calcium fluorescence, at 11.8 µM, stronger effect = higher value

inhibition, active:
COc1ccc(NC(=O)C(=O)NCC(=O)Nc2cccc(C(F)(F)F)c2)cc1 55.4%
COC(=O)c1ccc(CSc2nc3ccccc3c(=O)n2-c2cccc(OC)c2)o1 76.5%
O=C(NNc1c2ccccc2nc2ccccc12)c1cc2ccccc2cc1O 53.2%
Cc1nc2ccc(NC(=O)c3cccc(S(=O)(=O)N4CCOCC4)c3)cc2s1 116%
CN(C)c1ccc(C=C2C(=O)OC3(CCCC3)OC2=O)cc1 66.8%
COc1ccc(/C=C2\CCc3ccccc3C2=O)c(OC)c1OC 89.8%
COC(=O)c1ccc(NC(=O)c2ccccc2NS(=O)(=O)c2ccccc2)cc1 61%
Cc1cc(C)c2nc3nc(C)cc(C)c3c(N)c2c1 90.7%
Cc1ccc(NS(=O)(=O)c2ccc(N/N=C/c3ccccc3OCC(=O)O)c([N+](=O)[O-])c2)c(C)c1 63.5%
O=C1CCCCC1C(=O)c1ccccc1 (stereo unspecified) 52.8%
N#C/C(=C(/O)Cc1cccc2ccccc12)c1nc2ccccc2s1 60.4%
COc1cc(CC(=O)NCc2cccs2)cc(OC)c1OC 63.8%
CCn1c(SCC(=O)NC2CC2)nnc1-c1ccncc1 52%
Cc1nn(-c2ccccc2)c(Cl)c1/C=C/C(=O)c1ccc(O)cc1 57.7%
CCN(CC)C(=O)CSc1ncnc2c1cnn2-c1ccccc1 55.8%
CCc1ccc(C(=O)NC(=S)Nc2ccccc2N2CCOCC2)cc1 125%
O=[N+]([O-])c1cc(Br)c(O)c(/C=N/Nc2nc3ccccc3s2)c1 67.2%

inhibition, inactive:
CS(=O)(=O)N(Cc1nc2sc3c(c2c(=O)[nH]1)CCCC3)C1CCCCC1 -0.95%
N=C1C(c2nc3ccccc3s2)=C(O)CN1NC(=O)c1ccc([N+](=O)[O-])cc1 18.1%
Cc1ccc(C)c(S(=O)(=O)N2CC(=O)Nc3ccccc32)c1 -4.23%
COc1ccc(C)cc1NC(=O)Nc1ccccc1SC 23.5%
COc1ccc(-c2ccc(CCC(=O)O)n2NC(=O)c2ccc(C(C)(C)C)cc2)cc1 7.59%
O=C(NCCC1=CCCCC1)c1ccc(-n2cncn2)cc1 -5.9%
O=C1c2cccc3cccc(c23)C(=O)N1c1cccc(O)c1 4.66%
CCN(CC(=O)Nc1cc(Cl)ccc1C)C(=O)CN1C(=O)NC2(CCCC2)C1=O -3.2%
O=C(Nc1c2c(nn1-c1ccccc1)CS(=O)(=O)C2)C1CCCC1 7.96%
CCCc1nc2c(C)cc(-c3nc4ccccc4n3C)cc2n1Cc1ccc(-c2ccccc2C(=O)O)cc1 17.1%
OCC1OC(n2cnc3c(N4CCCC4)ncnc32)C(O)C1O (stereo unspecified) -7.64%
CCCCN(CC)CCNC(=O)CCNC(=O)Cn1ccc2ccccc2c1=O -0.99%
C=C(C)CNC(=S)N/N=C/c1ccccc1OCC(=O)O -10.5%
O=C(Cc1cccs1)N(CC1CCCO1)C1(C(=O)NC2CCCCC2)CCCCC1 (stereo unspecified) -14.9%
Cc1ccccc1N1CCN(Cc2nc(Cc3ccccc3F)no2)CC1 10.3%
O=S(=O)(NCc1ccc2c(c1)OCO2)c1cccc2nsnc12 -14.6%
Cc1cccc(CSc2nnc(C)c(=O)n2N)c1 18.4%
O=C(/C(=N\O)n1cncn1)c1ccc(Br)cc1Br 14.7%
COCCCNC(=O)c1ccc(CNS(=O)(=O)c2ccc(NC(C)=O)cc2)cc1 -2.43%
COC(=O)c1ccc(/C=C2/C(=O)Oc3ccccc32)cc1 1.02%
N#CCc1c[nH]c2ccc([N+](=O)[O-])cc12 2.31%
O=C(CCOc1ccccc1)NCc1ccccc1 2.03%
COCc1cc(=O)[nH]c(SC)n1 9.17%
Cc1ccc(NC(=O)NC2CCCCC2)cc1S(=O)(=O)N1CCOCC1 5.45%
CCCN(CC(=O)Nc1ccccc1C)C(=O)c1ccc2[nH]c3c(c2c1)CC(C)CC3 (stereo unspecified) -10.4%
Cc1cccc(-c2nc(CS(=O)CC(=O)NC(C)CCc3ccccc3)c(C)o2)c1 (stereo unspecified) -5.77%
Cn1c(SCC(=O)N2CCCCC2)nc2c(c1=O)SCC2 -10.6%
C/C(=N\Nc1ccccc1)c1cccs1 -0.14%
CSc1nnc(NC(=O)c2nc(S(=O)(=O)Cc3ccc(C)cc3)ncc2Cl)s1 25.7%
CC(=O)NNC1=Nc2ccccc2N(C)C(C)C1 (stereo unspecified) 19%
COc1cc(C)nc(N2CCCC(C(=O)NCC(C)C)C2)n1 (stereo unspecified) -9.18%
CN(Cc1ccc(CNC[C@H]2O[C@@H](n3cnc4c(N)ncnc43)[C@H](O)[C@@H]2O)o1)S(C)(=O)=O 15.6%
CCN(CC)CCN(C(=O)c1cc(Cl)sc1Cl)c1nc2cc3c(cc2s1)OCO3 -22.2%
O=C1N=C(N2CCc3ccccc3C2)S/C1=C\c1ccc(O)cc1 16.8%
COc1ccc(OC)c(S(=O)(=O)Nc2c(C)nn(C)c2C)c1 6.33%
O=C(NNS(=O)(=O)c1ccc(F)cc1)c1ccc([N+](=O)[O-])cc1Cl 0.78%
COc1ccc(C2=NOC(Cn3nc(C(=O)NCc4ccc5c(c4)OCO5)cc3-c3ccccc3)C2)cc1 (stereo unspecified) 1.87%
CCOc1ccc(NC(=S)NC(=O)/C=C/c2ccc(OC)cc2)c([N+](=O)[O-])c1 -8%
CCn1c(SCC(=O)NC2CC2)nnc1-c1ccccc1OC 18.7%
CC(C)(C)NC(=O)Cn1cnc([N+](=O)[O-])n1 4.8%
COc1ccc(CC(=O)OC(C)C(=O)Nc2ccc(S(N)(=O)=O)cc2)cc1 (stereo unspecified) -1.19%
COc1ccc(S(=O)(=O)N2CCN(C(=O)c3cccs3)CC2)cc1OC 22.7%
COc1ccccc1NC(=O)CC(NCCN(C)C)C(=O)O (stereo unspecified) 3.95%
Cc1cc(C)c2c(=O)[nH]c(SCC(=O)Nc3ccc(Br)cc3)nc2n1 -6.59%
CNC(=O)/C(=C\C=C\c1ccccc1)NC(=O)c1ccc([N+](=O)[O-])cc1 4.28%
O=C(CSC1=Nc2ccccc2C2=NC(c3ccccc3)C(=O)N12)NCC1CCCO1 (stereo unspecified) 10.2%
O=C(NCc1ccncc1)c1cccc(NS(=O)(=O)c2ccc(F)c(F)c2)c1 -1.96%
COC(C[C@@H](O)C[C@H](O)[C@H](C)OCc1ccccc1)OC 10.3%
CCOP(=O)(OCC)C(Nc1ccc([N+](=O)[O-])cc1)c1ccc(Cl)cc1 (stereo unspecified) 40.7%
CC(C)c1cc(C(=O)N(C)C2CCCN(Cc3ccccc3F)C2)n(C)n1 (stereo unspecified) -12.1%
O=C(CCNC(=O)Cn1ccc2ccccc2c1=O)NCCC1=CCCCC1 -1.26%
CN(C)CCCO/N=C(\c1ccccc1)c1ccncc1 1.7%
O=C(N[C@@H]1C/C=C\C[C@@H](CC(=O)N(CCO)Cc2ccccc2)C(=O)N[C@H](Cc2ccccc2)COC1=O)OCC1c2ccccc2-c2ccccc21 1.02%
CN(C)C(=O)c1nc2ccc(Cl)cn2c1CNCc1cccc(OC(F)(F)F)c1 21%
O=C(CCN1C(=O)c2ccccc2C1=O)Nc1cccc(F)c1 -0.74%
O=C1CCC(CCC(=O)N2CCCC(C(=O)c3ccc(Cl)cc3)C2)=NN1 (stereo unspecified) -7.3%
CCOc1ccc(NC(=O)CCC(=O)NNC(=O)NC2CCCCC2)cc1 9.93%
COc1ccc(C)cc1NC(=O)CSc1ccc(Cl)cc1 5.69%
CCOc1ccc(NC(=O)COc2ccc(C(=O)N3CCC(C(N)=O)CC3)cc2OC)cc1 -31.7%
O=C(Nc1cccc(C(=O)O)c1)/C(=C\c1ccccc1)NC(=O)c1ccc(Br)o1 12.3%
CC1Cc2ccccc2N1C(=O)Cn1cnc2ccccc2c1=O (stereo unspecified) 0.2%
S=C(NCc1cccs1)Nc1ccc(Cl)cc1 8.34%
O=C(O)CC/C(=C\c1cc2c(cc1Br)OCO2)c1nc2ccccc2s1 8.13%
CCc1ccc(NC(=O)CC2C(=O)NCCN2C(=S)Nc2ccccc2)cc1 (stereo unspecified) -42.6%
CN1CCN(C2=NCCO2)CC1 0.22%
CNC(=O)C[C@H]1C(=O)N(Cc2ccccc2)C[C@@H]1CSC -10.7%
O=C(OCC(=O)N1CCc2ccccc21)c1ccc([N+](=O)[O-])cc1 -3.17%
Cc1cccc(C(=O)C(O)(c2ccccc2)C2CCCCC2=O)c1 (stereo unspecified) -14%
O=C(Cc1ccc(Br)cc1)NCCc1ccccc1 -0.6%
COc1ccc2nc(N3C(=O)C(O)=C(C(=O)c4ccco4)C3c3ccco3)sc2c1 (stereo unspecified) 3.47%
COC(=O)[C@]1(Cc2ccccc2)N[C@H](CN(C)S(=O)(=O)c2ccc(OC(F)(F)F)cc2)[C@@H]2C(=O)N(Cc3ccccc3)C(=O)[C@@H]21 -0.07%
O=C(NCC(F)(F)F)c1ccc(S(=O)(=O)NCCc2ccc3c(c2)OCCO3)cc1 2.25%
O=C(COc1ccc(Cl)cc1)NCCSc1ccccc1 9.25%
CN(CC(=O)Nc1cccc(F)c1)C(=O)CC1CCCC1 -9.75%
